# Results from PubChem BioAssay.
# Activity calls are given as the source filed them.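 How the source made its calls: active means hit in primary screen, with calcium signal over 5 SD above buffer well mean in both duplicates; inactive means the rest.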
# Assay: nonspecific calcium rise without TRPC4 – cell-based, HEK293 mu-opioid receptor line, counter-screen for TRPC4 activator project, confirmation (AID 449723);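 further: counter screen cells carry the mu-opioid receptor alone and lack TRPC4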; on activation: reference of the scale not given here
# Conditions: HEK293 mu-opioid cells, Fluo-4 calcium fluorescence, at 10 µM; stronger effect = higher value
Structure (SMILES),activation,outcome
CC1CCCCN1S(=O)(=O)c1ccc(C(=O)N(CCCN(C)C)c2nc3ccc(Br)cc3s2)cc1 (stereo not given),14.9% (active),
CC(C)(C)C(=O)NC(=S)NNC(=O)c1ccc(-c2ccccc2)cc1,83.6% (active),
CCCOc1ccc(C(=O)NNC(=S)NC(=O)c2ccccc2)cc1,39.5% (active),
OCCN1CCN(Cc2cc(Br)cc(Br)c2O)CC1,,inactive
c1ccc(Nc2nc(Nc3ccccc3)nc(N3CCNCC3)n2)cc1,,inactive
O=c1c2cc(Br)ccc2nc(-c2cccc(C(F)(F)F)c2)n1O,60.8% (active),
COc1cc(OC)cc(C(=O)NC(=S)NNC(=O)[C@H]2C[C@@H]2c2ccccc2)c1,40.4% (active),
c1ccc2c(c1)CCN(c1ncnc3c1[nH]c1ccccc13)C2,,inactive
O=C(CCc1ccccc1)NNC(=S)NC(=O)c1ccc(Cl)cc1,28.6% (active),
Cc1cccc(C(=O)NNC(=S)NC(=O)c2cccs2)c1,36.4% (active),
CN(C)CCCN(C(=O)c1ccc(S(=O)(=O)N2CCCCCC2)cc1)c1nc2ccc(F)cc2s1,27.1% (active),
CC[C@@H](C(=O)[C@@H](C)[C@@H](O)[C@H](C)CCc1ccc(C)c(O)c1C(=O)O)[C@H]1O[C@](CC)([C@H]2CC[C@](O)(CC)[C@H](C)O2)C[C@@H]1C,82.7% (active),
Cc1occc1C(=O)NNC(=S)NC(=O)COc1ccc(Cl)cc1Cl,18.4% (active),
COc1cc(OC)cc(C(=O)N[C@H](C(=O)OCC(=O)NC(C)c2ccccc2)C(C)C)c1 (stereo not given in full),45.3% (active),
O=C(NC(=S)NNC(=O)[C@H]1C[C@@H]1c1ccccc1)c1cccc(F)c1,30.6% (active),
